Results from PubChem BioAssay AID1159580 (chemical genetic matrix, 2015).
Where “and” joins values, the source holds several entries; their conditions need not be identical. Equal entries are not always repeated. In all, about 5,500 compounds went through this assay and about 2,000 (36%) were called active. Not shown: some 18% with an inconclusive outcome. Cut-off read from the data, not from the text of the source: active = normalized growth mostly below about 0.91 (no sharp cut-off); inconclusive = no clear call, values can overlap the other calls; inactive = mostly above about 0.92. This is one part of the list.

Experiment: chemical genetic growth profiling, strain panel (AID 1159580);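 note: tested at 20 µM; growth read once vehicle control cultures reached saturation at 30 °C; 1 = growth at the plate median or of vehicle wells; lower values mean less growth of the strain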
Settings: S. cerevisiae deletion strains, growth OD

Measured: normalized growth

CC1[C@H](C)OC(=O)CC(O)CC(O)CC(O)CCC(O)C(O)C[C@]2(O)CC(O)C(C(=O)O)C(CC(OC3O[C@H](C)[C@@H](O)[C@H](N)[C@@H]3O)/C=C/C=C/C=C/C=C/CC/C=C/C=C/[C@H](C)[C@H]1O)O2 (stereo partly specified)
active: locus YAL013W, strain DEP1, active compounds read low 0.0554 | locus YAL021C, strain ccr4, active compounds read low 0.186 | locus YAL026C, strain drs2, active compounds read low 0.0661 | locus YAL030W, strain snc1, active compounds read low 0.824 | locus YBR009C, strain hhf1, active compounds read low 0.557 | locus YBR021W, strain FUR4, active compounds read low 0.369 | locus YBR171W, strain sec66, active compounds read low 0.0858 | locus YBR229C, strain ROT2, active compounds read low 0.206 | locus YCL011C, strain gbp2, active compounds read low 0.223 | locus YCL029C, strain bik1, active compounds read low 0.425 | locus YCL069W, strain vba3, active compounds read low 0.849 | locus YCR088W, strain abp1, active compounds read low 0.0729 | locus YDL035C, strain GPR1, active compounds read low 0.0678 | locus YDL074C, strain BRE1, active compounds read low 0.144 | locus YDL101C, strain DUN1, active compounds read low 0.188 | locus YDL134C, strain PPH21, active compounds read low 0.592 | locus YDL185W, strain tfp1, active compounds read low 0.0687 | locus YDL192W, strain arf1, active compounds read low 0.133 | locus YDR001C, strain nth1, active compounds read low 0.815 | locus YDR069C, strain doa4, active compounds read low 0.858 | locus YDR101C, strain arx1, active compounds read low 0.119 | locus YDR150W, strain NUM1, active compounds read low 0.0676 | locus YDR162C, strain NBP2, active compounds read low 0.0472 | locus YDR195W, strain ref2 0.466 | locus YDR297W, strain sur2, active compounds read low 0.828 | locus YDR318W, strain mcm21, active compounds read low 0.194 | locus YDR334W, strain swr1, active compounds read low 0.415 | locus YDR335W, strain msn5, active compounds read low 0.904 | locus YDR388W, active compounds read low 0.0675 | locus YDR502C, strain sam2, active compounds read low 0.0781 | locus YEL003W, strain gim4, active compounds read low 0.154 | locus YEL037C, strain rad23, active compounds read low 0.723 | locus YEL061C, strain CIN8 (second series), active compounds read low 0.815 | locus YEL061C, strain CIN8, active compounds read low 0.0554 | locus YER015W, strain faa2, active compounds read low 0.822 | locus YER110C, active compounds read low 0.188 | locus YER155C, strain BEM2 (second series), active compounds read low 0.633 | locus YER155C, strain BEM2, active compounds read low 0.122 | locus YER167W, strain BCK2, active compounds read low 0.0855 | locus YFR010W, strain ubp6, active compounds read low 0.137 | locus YGL078C, strain dbp3, active compounds read low 0.0582 | locus YGL086W, strain mad1, active compounds read low 0.124 | locus YGL173C, strain kem1, active compounds read low 0.799 | locus YGL227W, strain vid30, active compounds read low 0.061 | locus YGL240W, strain doc1, active compounds read low 0.537 | locus YGL248W, strain PDE1, active compounds read low 0.646 | locus YGL253W, strain hxk2, active compounds read low 0.44 | locus YGR078C, strain PAC10, active compounds read low 0.0638 | locus YGR135W, strain pre9, active compounds read low 0.0907 | locus YGR229C, strain SMI1, active compounds read low 0.0609 | locus YGR252W, strain gcn5, active compounds read low 0.385 | locus YHR013C, strain ard1, active compounds read low 1.35 [resistant] | locus YHR027C, strain rpn1, active compounds read low 0.77 | locus YHR030C, strain SLT2, active compounds read low 0.179 and 0.0985 | locus YHR079C, strain IRE1 (second series), active compounds read low 0.312 | locus YHR079C, strain IRE1, active compounds read low 0.102 | locus YHR094C, strain hxt1, active compounds read low 0.302 | locus YHR129C, strain ARP1, active compounds read low 0.129 | locus YHR142W, strain chs7, active compounds read low 0.658 | locus YHR200W, strain rpn10, active compounds read low 0.0755 | locus YIL066C, strain RNR3, active compounds read low 0.51 | locus YIL125W, strain kgd1, active compounds read low 0.0583 | locus YIR030C, strain dcg1, active compounds read low 0.182 | locus YJL092W, strain hpr5, active compounds read low 0.402 | locus YJL095W, strain BCK1, active compounds read low 0.567 and 0.099 | locus YJL115W, strain asf1, active compounds read low 0.887 | locus YJL129C, strain trk1, active compounds read low 1.2 [resistant] | locus YJL134W, strain LCB3, active compounds read low 0.372 | locus YJL164C, strain tpk1, active compounds read low 0.775 | locus YJL166W, strain qcr8, active compounds read low 0.789 | locus YJL168C, strain set2, active compounds read low 0.199 | locus YJL187C, strain SWE1 (second series), active compounds read low 0.168 | locus YJL187C, strain SWE1, active compounds read low 0.846 | locus YJR043C, strain POL32, active compounds read low 0.0611 | locus YJR066W, strain TOR1, active compounds read low 0.0213 | locus YJR075W, strain HOC1, active compounds read low 0.0672
inactive: locus YBL061C, strain skt5, active compounds read low 0.931 | locus YBR023C, strain chs3, active compounds read low 0.918 | locus YBR279W, strain paf1, active compounds read low 0.982 | locus YCL016C, strain dcc1, active compounds read low 0.971 | locus YDL005C, strain med2, active compounds read low 0.953 | locus YDL040C, strain nat1, active compounds read low 0.995 | locus YDR137W, strain rgp1, active compounds read low 0.914 | locus YDR159W, strain sac3, active compounds read low 1.04 | locus YDR392W, strain spt3, active compounds read low 1.11 | locus YER016W, strain bim1, active compounds read low 0.961 | locus YER111C, strain swi4, active compounds read low 0.959 | locus YGL167C, strain pmr1, active compounds read low 0.996 | locus YIL073C, strain SPO22, active compounds read low 0.987 | locus YJL095W, strain BCK1 (second series), active compounds read low 0.994 | locus YJL154C, strain vps35, active compounds read low 0.985
